Assay outcomes from PubChem BioAssay.
HIV Env fusion: blocks HIV Env-driven cell-cell fusion. HeLa-JRFL Env/CEM21 cell fusion, luciferase. inhibition, % at 12.3 µM. actives 1.1% (n = 360,000). AID 651610;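 active = mean replicate inhibition score of at least 50 and every replicate individually at or above 50; inconclusive = only one of the two criteria met; inactive = mean below 50 and not all replicates reaching 50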;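 also: 0% = plate neutral controls and 100% = maraviroc near 300 nM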
NSD2 inh: blocks human histone methyltransferase NSD2 | O96028 | NSD2 peptide methylation, AlphaScreen, 120 min | inhibition, % at 12.5 µM | actives 0.54% (n = 310,000); in the data active = inhibition above about 50%
GSIS activator: GLuc luminescence reporter in INS-1E cells, primary screen for activators of glucose-dependent secretion of insulin; AID 743287; activation, % at 16.6 µM; INS-1E GLuc reporter insulin secretion, 2-3 h; actives 0.61% (n = 370,000);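 active = lowest replicate activation of at least 40%, so every replicate reaches that level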;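 also: 0% = median of neutral control wells and 100% = median of IBMX positive control wells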
PGC1a acetyl inh: lowers PGC1a acetylation signal in U2OS cells; AlphaScreen anti-acetyl-lysine; with virally co-expressed GCN5 acetyltransferase; inhibition, % at 15.6 µM; actives 0.17% (n = 350,000); AID 651687;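 active = every replicate shows inhibition of at least 40%; inconclusive = mean inhibition at least 40% but some replicate below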;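 also: 0% = neutral control wells and 100% = positive control wells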
AF4-AF9 inh: inhibitors of human MLL-AF4/AF9 interaction; inhibition, % at 10 µM; P42568; AlphaScreen, biotin-AF4 peptide binding to FLAG-AF9; actives 0.47% (n = 350,000);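 active = every replicate reaching a set inhibition limit, whatever the replicate mean, cut at about 25% in these data; inconclusive = mean inhibition reaches that limit but some replicates miss it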;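 also: 0% = plate neutral control median and 100% = total signal loss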
Target sequence (P42568 whole entry, looked up): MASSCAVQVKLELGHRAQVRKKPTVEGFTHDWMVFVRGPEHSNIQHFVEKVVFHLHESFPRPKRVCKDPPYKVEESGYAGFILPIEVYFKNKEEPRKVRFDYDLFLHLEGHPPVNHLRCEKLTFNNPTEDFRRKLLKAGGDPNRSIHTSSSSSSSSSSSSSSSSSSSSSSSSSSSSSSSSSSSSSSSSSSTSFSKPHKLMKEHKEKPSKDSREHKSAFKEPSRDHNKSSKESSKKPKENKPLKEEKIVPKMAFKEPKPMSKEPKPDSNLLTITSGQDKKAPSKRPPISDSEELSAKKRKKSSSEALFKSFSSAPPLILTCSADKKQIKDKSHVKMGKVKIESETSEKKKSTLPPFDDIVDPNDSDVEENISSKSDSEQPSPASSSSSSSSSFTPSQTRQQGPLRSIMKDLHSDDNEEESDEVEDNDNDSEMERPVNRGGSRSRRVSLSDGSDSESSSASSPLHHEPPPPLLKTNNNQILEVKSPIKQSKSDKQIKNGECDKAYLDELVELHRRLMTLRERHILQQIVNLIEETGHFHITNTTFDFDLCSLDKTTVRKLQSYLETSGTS
The depositor's hits bear a star; [ ] = dose if it differs, or a comment. Most compounds without a hit are left out; they make up all but 2.1% or so of the library.

COC(=O)COc1cc(OCC(=O)OC)c2c(-c3ccccc3)cc(=O)oc2c1 was read as HIV Env fusion -11.9, GSIS activator 64.1* and AF4-AF9 inh 0.0.
COC(=O)C[C@@H]1OC[C@H](C(C)C)N1S(=O)(=O)c1ccc(C)cc1 was read as HIV Env fusion -18.0 and GSIS activator 44.2*.
O=C(CC1CC2CCC1C2)N1CCN(S(=O)(=O)c2ccccc2[N+](=O)[O-])CC1 (stereo not given) was read as NSD2 inh 1.7, GSIS activator -14.8, PGC1a acetyl inh -2.9 and AF4-AF9 inh 3.8.
Screening NC1=NC[C@@H](Cc2ccc(O)cc2)N1CCC12CC3CC(CC(C3)C1)C2 returned HIV Env fusion 8.4, GSIS activator 183.6*, PGC1a acetyl inh 5.6 and AF4-AF9 inh 0.7.
For C[C@H]1CCCCO[C@@H](CN(C)S(=O)(=O)c2cccs2)[C@@H](C)CN([C@@H](C)CO)C(=O)c2cc(NS(=O)(=O)c3ccccc3)ccc2O1 the results were HIV Env fusion 62.5*[16.7 µM], GSIS activator -39.0, PGC1a acetyl inh 1.8 and AF4-AF9 inh -10.0.
`O=C(O)CN1C(=O)/C(=C\C(Br)=C\c2ccccc2)SC1=S` gave HIV Env fusion 0.4, NSD2 inh 55.0*, GSIS activator -8.0, PGC1a acetyl inh -9.7 and AF4-AF9 inh 0.3.
For O=C(NC1CCCCCCC1)C1CCN(c2nc3ccccc3o2)CC1 the results were HIV Env fusion 75.2* and NSD2 inh 4.9.
`CC(=O)Nc1sc2c(c1-c1nc3ccccc3s1)CN(C(C)C)CC2` gave HIV Env fusion inconclusive, GSIS activator -51.7, PGC1a acetyl inh 51.9* and AF4-AF9 inh -4.2.
Screening O=C(CN1CCN(S(=O)(=O)c2ccc(Cl)cc2)CC1)c1ccc(O)c(O)c1 returned NSD2 inh 121.3*.
For COC(=O)[C@]12C[C@H](CC(=O)NCC3CCCCC3)C(=O)N(Cc3ccc4c(c3)OCO4)C1=C[C@H](C(C)(C)C)O[C@@H]2C the results were HIV Env fusion 11.1, GSIS activator 10.4 and AF4-AF9 inh 0.7.
For CCCCc1nc(Cl)c(C#N)c2c1CCCC2 the results were HIV Env fusion -5.1, NSD2 inh -0.8, GSIS activator 16.0 and AF4-AF9 inh -1.0.
CC(C)CC#Cc1ccc2c(c1)O[C@@H](CN(C)S(=O)(=O)c1ccc(F)cc1)[C@H](C)CN([C@@H](C)CO)S2(=O)=O was read as HIV Env fusion 59.8*[16.7 µM], GSIS activator -6.9, PGC1a acetyl inh 7.9 and AF4-AF9 inh 1.9.
`COCCCN=C1NN=C(c2cc(C)n(-c3ccccc3)c2C)CS1` gave HIV Env fusion -60.6, GSIS activator 10.0, PGC1a acetyl inh 3.2 and AF4-AF9 inh 0.1.
`C=CCSc1nc(=O)n2ccccc2n1` gave HIV Env fusion 13.2, NSD2 inh -3.0, GSIS activator 17.4, PGC1a acetyl inh -2.9 and AF4-AF9 inh -3.6.
For CN1c2ccc(-c3ccccc3)cc2[C@@H]2[C@@H](CCN2C(=O)c2ccncc2)[C@H]1CO the results were GSIS activator 5.4 and PGC1a acetyl inh 1.0.
Screening CC(C)NC(=O)Nc1ccc2c(c1)C(=O)N([C@H](C)CO)C[C@@H](C)[C@H](CN(C)C(=O)Nc1ccc(C(F)(F)F)cc1)OCCCC[C@H](C)O2 returned HIV Env fusion 74.7*[16.7 µM], GSIS activator 8.7, PGC1a acetyl inh -1.5 and AF4-AF9 inh -0.2.
For CN1CCN(C2Cc3ccccc3Sc3cc(C(F)(F)F)ccc32)CC1 (stereo not given) the results were HIV Env fusion 22.5, NSD2 inh 8.1, GSIS activator 402.3* and AF4-AF9 inh 26.2*.
COC(=O)C1=C(C)N(Cc2ccccc2)C(=NCCc2ccccn2)N[C@H]1c1cccc(C(F)(F)F)c1 was read as HIV Env fusion 80.0*, GSIS activator -5.8, PGC1a acetyl inh -10.7 and AF4-AF9 inh 5.7.
`NC1=NC[C@H](Cc2ccc(O)cc2)N1CCc1cccc(F)c1` gave HIV Env fusion 4.7, GSIS activator 26.5 and AF4-AF9 inh -2.6.
`COc1ccc(OC)c(C2=NOC(C(=O)Nc3ccc4c(c3)OCCO4)C2)c1` (stereo not given) gave HIV Env fusion -6.8, NSD2 inh 0.0, GSIS activator 19.5 and AF4-AF9 inh -1.7.
`COC(=O)CN(C(=S)Nc1ccccc1)C1CC(=O)N(c2ccc(OC)cc2)C1=O` (stereo not given) gave NSD2 inh 4.1, PGC1a acetyl inh 7.0 and AF4-AF9 inh 3.6.
`NS(=O)(=O)c1ccc(CCNC(=O)CN2CCN(c3ccc(F)cc3)CC2)cc1` gave HIV Env fusion 64.1*, NSD2 inh 0.3 and GSIS activator -4.3.
Screening Cn1c(=O)[nH]c(=O)c2c1nc([N+](=O)[O-])n2Cc1ccccc1 returned HIV Env fusion -247.0, NSD2 inh -0.8, GSIS activator -12.4 and AF4-AF9 inh -3.8.
`COC(=O)C1=CN(c2ccc(F)cc2)C=C(C(=O)OC)C1c1ccc([N+](=O)[O-])cc1` gave HIV Env fusion 27.6, NSD2 inh 7.2, GSIS activator 18.2, PGC1a acetyl inh -1.9 and AF4-AF9 inh 6.3.
Screening CCCCCCC1CCC(C(=O)NC(CCSC)C(=O)NC(C(=O)OC)C(C)C)CC1 (stereo not given) returned HIV Env fusion 57.5*, NSD2 inh -1.1 and PGC1a acetyl inh -1.4.
`O=C(CNC(=O)c1nc[nH]c1C(=O)NCc1ccccc1)OCc1ccccc1` gave HIV Env fusion -21.8, PGC1a acetyl inh 0.4 and AF4-AF9 inh 6.9.
`O=C(C[C@H]1C[C@@H]2c3cc(NC(=O)NC4CCCC4)ccc3O[C@@H]2[C@H](CO)O1)NC1CCCCC1` gave HIV Env fusion 4.7[16.7 µM], GSIS activator 4.1, PGC1a acetyl inh 2.0 and AF4-AF9 inh 0.2.
For C[C@@H]1CN([C@H](C)CO)C(=O)c2cc(N(C)C)ccc2O[C@@H]1CN(C)Cc1ccc(-c2ccccc2)cc1 the results were GSIS activator 7.0, PGC1a acetyl inh -18.8 and AF4-AF9 inh 47.4*.
For COCCN(CC(=O)NCC1CCCO1)C(=O)CCC(=O)Nc1cc(C)on1 (stereo not given) the results were HIV Env fusion -23.2, NSD2 inh 2.3 and PGC1a acetyl inh -5.4.
For Cc1ccc(S(=O)(=O)Nc2ccc3c(c2)C(=O)N([C@@H](C)CO)C[C@H](C)[C@@H](CN(C)C(=O)Nc2ccc(C(F)(F)F)cc2)OCCCC[C@H](C)O3)cc1 the results were HIV Env fusion 68.5*[16.7 µM], GSIS activator 23.2, PGC1a acetyl inh -2.9 and AF4-AF9 inh -2.1.
CC(Cl)=CCn1c(NCCc2ccccc2)nc2c1c(=O)n(C)c(=O)n2C was read as HIV Env fusion 93.6*, GSIS activator 0.0, PGC1a acetyl inh 3.3 and AF4-AF9 inh 1.3.
Cc1c(C(=O)Nc2ccncc2)sc2nc(-c3ccccc3)cn12 was read as HIV Env fusion 44.2, GSIS activator 5.3 and AF4-AF9 inh 2.6.
Screening O=C(O)c1ccc(-n2cccc2/C=C2/NC(=O)N(c3cccc(Cl)c3)C2=O)cc1 returned HIV Env fusion 2.7 and AF4-AF9 inh -2.6.
